The source of these data is PubChem BioAssay AID588689 (Southern Research Specialized Biocontainment Screening …, 2011).

In all, about 340,000 compounds went through this assay and about 1,000 (0.29%) were called active. No stated cut-off is given here; in the data, inconclusive means inhibition above about 29% without an active follow-up result; inactive means below that. A selection follows. Potency and affinity values are given separately.

The assay addresses Genome polyprotein (Dengue virus type 2 (strain 16681-PDK53)) (UniProt P29991). As to the kind of experiment: Dengue-2 NS5 methyltransferase inhibitors, primary screen, biochemical, confirmation dose response (AID 588689). Conditions: Dengue-2 NS5 methyltransferase capping enzyme assay, at 25 µM, stronger effect = higher value.
The mark [1] stands for this setting: measured here: pilot screen replicate inhibition.

By inhibition is commonly meant the relative decrease from the control value, in per cent.

For the molecule `Cc1onc(-c2ccccc2)c1C(=O)Nc1ccc(Cl)cn1`, the inhibition was -2.24% (inactive). Still for that read-out and setting: the same measure for `Cc1cc(NC(=O)CSCc2nc(-c3cccc(F)c3)oc2C)no1`: 4.17% (inactive); for `COc1ccc(N(CC(=O)NCCSC2CCCCC2)S(=O)(=O)c2ccc(C)cc2)cc1`: -4.51% (inactive); for `Cc1ccc(N2C(=O)C(Cl)=C(N3CCOCC3)C2=O)c(C)c1`: 5.79% (inactive). Same read-out and setting: in the case of `O=C1C(Cl)=C(N2CCCCCC2)C(=O)N1c1ccc(Cl)cc1` it was 2.94% (inactive). On the same count and under the same terms, in the case of `CN1CCN(C2=C(Cl)C(=O)N(c3cccc(Cl)c3)C2=O)CC1` it was 12.9% (inactive). With `Cc1cccc(N2C(=O)CC(N3CCOCC3)C2=O)c1` (stereo not drawn), the inhibition is 0% (inactive).

As to `O=C1C(Cl)=C(N2CCCCCC2)C(=O)N1c1ccccc1`, the inhibition was -0.82% (inactive). On the same count and under the same terms, in the case of `CC1CCCN(C2=C(Cl)C(=O)N(c3cccc(Cl)c3)C2=O)C1` (stereo not drawn) it was 5.18% (inactive); in that of `COc1cc(C(=O)C(O)c2ccc(O)c(OC)c2)ccc1O` (stereo not drawn), 0% (inactive); in that of `CN(Cc1cnn(-c2ccc(F)cc2)c1)Cc1nc(Cc2ccccc2)no1`, -8.38% (inactive). On the same count and under the same terms, the same measure for `COC(=O)c1ccccc1C(=O)N1CCC(CCC(=O)NC2CC2)CC1`: -9.72% (inactive); for `CC(C)NC(=O)CSc1nccc(-c2cccs2)n1`: 6.26% (inactive). Turning to `CC(=O)C1=NN(c2ccccc2)C2(S1)S/C(=C\c1ccccc1)C(=O)N2c1ccccc1` (stereo not drawn), the inhibition is 3.22% (inactive). For the molecule `Cc1ccc(SCCc2cc[n+](CC(=O)c3ccccc3)cc2)cc1`, the inhibition is -23.5% (inactive). Regarding `CCOc1ccc(-n2c(SCc3cc(=O)oc4cc(C)ccc34)nnc2-c2cccnc2)cc1`, the inhibition was -5.85% (inactive). Same read-out and setting: in the case of `COCC(COS(N)(=O)=O)Cc1ccccc1` (stereo not drawn) it was -5.61% (inactive); in that of `C/C(=N\NS(=O)(=O)c1ccccc1)c1ccc2c(c1)OCCO2`, -5.78% (inactive).

As to `CC(=O)NCCc1nc2cc(NC(=O)c3ccc(F)cc3)ccc2n1C`, the inhibition is 0.65% (inactive). Still for that read-out and setting: in the case of `COc1ccc(C2=CC(=O)CC(C)(C)C2)cc1OC` it was -7.08% (inactive); in that of `CCn1c(CNC(=O)c2ccccc2F)nnc1SCC(=O)Nc1nncs1`, -2.93% (inactive). Same read-out and setting: in the case of `Cc1ccc(N2C(=O)C(Cl)=C(N3CCCCCC3)C2=O)c(C)c1` it was -10.4% (inactive); in that of `O=C1C(Cl)=C(N2CCCCCC2)C(=O)N1c1ccc(Br)cc1`, 4.71% (inactive); in that of `COC(=O)c1cccc(N2C(=O)C3CC=CCC3C2=O)c1` (stereo not drawn), -7.22% (inactive).

As to `COC(=O)c1cccc(N2C(=O)c3cccnc3C2=O)c1`, the inhibition was 1.12% (inactive). In the case of `O=C1C(Cl)=C(N2CCCC2)C(=O)N1c1ccc(F)cc1`, the inhibition is 10.2% (inactive). Still for that read-out and setting: the same measure for `Cc1ccc(N2C(=O)C(Cl)=C(NCCO)C2=O)c(C)c1`: -3.68% (inactive); for `N=C1c2ccccc2CN1NC(=O)CC12CC3CC(CC(C3)C1)C2`: -6.39% (inactive); for `COc1ccc(NCc2nnc(SCC#N)n2-c2ccccc2OC)cc1`: 4.71% (inactive). Consider `O=C(COC(=O)COc1ccccc1)NC12CC3CC(CC(C3)C1)C2`, for which the inhibition is 3.65% (inactive).

With `CC1=CC(C)(C)N(C(=O)CN2C(=O)CCC2=O)c2ccccc21`, the inhibition was 4.64% (inactive). Still for that read-out and setting: the same measure for `C/C(=N\OCC(=O)Nc1cc(C)cc(C)c1)c1ccc2c(c1)OCCO2`: -2.91% (inactive). The same measure, in the same setting: the same measure for `O=C1COC(c2ccccc2O)=NN1CCCl`: 4.57% (inactive); for `O=C(CN1C(=O)NC2(CCCC2)C1=O)OCCOc1ccc(Br)cc1`: -1.44% (inactive); for `CCOC(=O)[C@H](C)N1[C@H](C)[C@H](c2ccccc2)Oc2ccc(Cl)cc2S1(=O)=O`: -5.21% (inactive). Same read-out and setting: in the case of `Cc1ccc2cc(C=O)c(N(C)C)nc2c1` it was 1.3% (inactive). For the molecule `Cc1ccc2cc(C=O)c(Cl)nc2c1`, the inhibition was -3.88% (inactive).

As for `COc1ccc(C(=O)NC2CCCCCCC2)cc1OC`, the inhibition was -1.55% (inactive). Still for that read-out and setting: the same measure for `CCN=c1scc(-c2ccco2)n1/N=C/c1ccc(O)cc1`: 4.53% (inactive); for `CN=c1scc(-c2cccs2)n1/N=C/c1ccccc1O`: -0.73% (inactive); for `CCN=c1scc(C)n1/N=C/c1cc(Br)c(O)c(Br)c1`: 9.36% (inactive). Same read-out and setting: the same measure for `CC(C)N=c1scc(-c2cccs2)n1/N=C/c1ccc(O)c(O)c1O`: 16.7% (inactive); for `CN=c1scc(C)n1/N=C/c1ccc(O)cc1O`: 2.07% (inactive). Regarding `CCN=c1scc(C)n1/N=C/c1ccsc1`, the inhibition is 2.4% (inactive). The same measure, in the same setting: in the case of `CN=c1scc(-c2ccco2)n1/N=C/c1ccc(O)c(O)c1` it was -2.15% (inactive). The same measure, in the same setting: the same measure for `CN=c1scc(-c2ccccc2F)n1/N=C/c1ccc(O)c(O)c1O`: 26.9% (inactive). For `COc1ccc(S(=O)(=O)NCCCN2CCCC2=O)cc1OC`, the inhibition was -6.1% (inactive). For the molecule `CC(C)(C)[C@@H]1C=C(C(=O)O)[C@H](c2ccc(Cl)cc2)N1S(=O)(=O)c1ccccc1`, the inhibition was -3.97% (inactive). Under setting [1], the inhibition is -4.61%. Turning to `Cn1c(SCC(=O)Nc2ccccc2)nc2c([nH]c3ccccc32)c1=O`, the inhibition was -11.1% (inactive). Still for that read-out and setting: in the case of `Nc1ccn([C@@H]2O[C@H](CNC(=O)[C@@H](Cc3cccnc3)NC=O)[C@@H](O)[C@H]2O)c(=O)n1` it was -7.38% (inactive); in that of `Cc1cc2nc(C)c3c(n2n1)CCC3`, -6.57% (inactive); in that of `Nn1c(COc2ccccc2F)nnc1SCC(=O)NC1CCCC1`, -8.38% (inactive). On the same count and under the same terms, in the case of `O=C1c2ccccc2NC(c2ccc(-c3ccc(F)cc3)o2)N1O` (stereo not drawn) it was 13.4% (inactive); in that of `CCOC(=O)c1cc(-c2ccc(/C=N\n3cnnc3)o2)ccc1Cl`, -3.91% (inactive).

In the case of `Cc1c(C(=O)O)cccc1-c1ccc(/C=C2/NC(=O)N(c3ccccc3)C2=O)o1`, the inhibition is -1.55% (inactive).

For the molecule `Cc1ccc(CN2C(=O)N/C(=C/c3ccc(-c4ccc(C(=O)O)cc4)o3)C2=O)cc1`, the inhibition was 14.9% (inactive). With `CN1C(=O)/C(=C/c2ccc(-c3ccccc3[N+](=O)[O-])o2)SC1=Nc1ccc(Cl)c(C(=O)O)c1`, the inhibition was 24.5% (inactive). `CC1=NN(c2ccc(Cl)c(C(=O)O)c2)C(=O)C1`: the inhibition is 10.9% (inactive). Take `CCCOC(=O)c1cc(-c2ccc(/C=C3/C(=O)N(C)C(=O)C(C#N)=C3C)o2)ccc1Cl`: the inhibition is -12.3% (inactive). Besides, under setting [1], the inhibition is -8.18%. Turning to `O=C(O)c1ccccc1-c1ccc(/C=C2\SC(=O)N(c3ccccc3)C2=O)o1`, the inhibition was 25.1% (inactive). Same read-out and setting: the same measure for `CC1=NN(c2ccc(C)cc2)C(=O)/C1=C/c1ccc(-c2cc([N+](=O)[O-])ccc2O)o1`: 21.8% (inactive).
